Assay results reported in the supplement of paper PMC6555819.

Assays:
Assay in all cases: PBM binding z-score (relative to random genomic background probes); higher = stronger binding; sequences stand for … in GC…GCGATTGACAGCGTAGAATGAAGG
[1] = tested on: PPARg:RXRa DBDmut IVT, anti-RXR (DBD mutation: RXRa K156A/R161A, NR concentration 270 nM, RXRa partner concentration 90 nM)
Method in brief: (§1)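 Binding z-scores were set against random background probes. The data came from custom Agilent 4×180K protein-binding microarrays carrying double-stranded probes with 34-nt variable regions, incubated 1 h with ligand-free nuclear receptor dimers. Partner-specific antibodies detected binding, and scanned fluorescence was regression-normalized.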

[2] = tested on: PPARg:RXRa IVT, anti-PPARg (NR concentration 270 nM, RXRa partner concentration 90 nM)
Method in brief: as §1

[3] = tested on: PPARg DBDmut:RXRa IVT, anti-PPARg (DBD mutation: PPARg1 K132A/R137A, NR concentration 270 nM, RXRa partner concentration 90 nM)
Method in brief: as §1

[4] = tested on: PPARg DBDmut IVT, anti-PPARg (DBD mutation: PPARg1 K132A/R137A, NR concentration 270 nM)
Method in brief: as §1

[5] = tested on: PPARg homodimer (NR concentration 180 nM)
Method in brief: as §1

[6] = tested on: PXR:RXRa (NR concentration 270 nM, RXRa partner concentration 90 nM)
Method in brief: as §1

[7] = tested on: PXR homodimer (NR concentration 270 nM)
Method in brief: as §1

[8] = tested on: RARa:RXR (NR concentration 270 nM, RXRa partner concentration 90 nM)
Method in brief: as §1

[9] = tested on: RARa homodimer (NR concentration 270 nM)
Method in brief: as §1

[10] = tested on: RARb:RXRa (NR concentration 270 nM, RXRa partner concentration 90 nM)
Method in brief: as §1

[11] = tested on: RARb homodimer (NR concentration 270 nM)
Method in brief: as §1

[12] = tested on: RARg:RXRa (NR concentration 270 nM, RXRa partner concentration 90 nM)
Method in brief: as §1

[13] = tested on: RARg homodimer (NR concentration 270 nM)
Method in brief: as §1

[14] = tested on: RXRa DBDmut IVT, anti-RXR (DBD mutation: RXRa K156A/R161A, NR concentration 90 nM)
Method in brief: as §1

[15] = tested on: RXRa homodimer (NR concentration 180 nM)
Method in brief: as §1

[16] = tested on: THRa:RXRa (NR concentration 90 nM, RXRa partner concentration 90 nM)
Method in brief: as §1

[17] = tested on: THRa homodimer (NR concentration 90 nM)
Method in brief: as §1

[18] = tested on: VDR homodimer (NR concentration 270 nM)
Method in brief: as §1

Sequence | PBM binding z-score [1] | PBM binding z-score [2] | PBM binding z-score [3] | PBM binding z-score [4] | PBM binding z-score [5] | PBM binding z-score [6] | PBM binding z-score [7] | PBM binding z-score [8] | PBM binding z-score [9] | PBM binding z-score [10] | PBM binding z-score [11] | PBM binding z-score [12] | PBM binding z-score [13] | PBM binding z-score [14] | PBM binding z-score [15] | PBM binding z-score [16] | PBM binding z-score [17] | PBM binding z-score [18]
CCTACTGGGCCAAGGTCCTTGATCAGTCAAAGCA | 3.51 | 3.4 | -1.28 | -1.15 | -0.287 | -0.74 | -0.766 | -0.787 | -1.65 | 0.256 | 0.00283 | -0.396 | -0.0984 | -1.13 | -0.463 | -0.0193 | -0.503 | -0.774
TCGCGGAGGACACGAAAGGTCAGAGCTCGACATC | 0.791 | 1.5 | 0.00207 | -0.746 | 2.36 | 3.97 | 0.407 | 4.24 | 1.04 | 4.03 | 4.42 | 4.79 | 5.1 | 0.362 | 3.86 | 3.6 | 0.956 | 0.898
CCTATTAGTTGACCATAAGGGCAACCGCAGCTCG | 0.361 | 0.808 | 0.402 | 0.299 | 0.816 | 0.705 | 1.05 | 0.896 | 1.78 | 1.54 | 2.18 | 1.05 | 1.07 | 0.58 | 0.711 | 1.83 | 1.49 | 0.923
CGAACTAGGTCATTGACAGGACAGTCAATAGTAA | 7.74 | 8.19 | 3.76 | 2.34 | 1.94 | 1.66 | 0.135 | 2.34 | 0.378 | 3.51 | 2.6 | 4.51 | 4.14 | 2.45 | 2.29 | 2.83 | 0.652 | 1.07
TCTTTTAGATCAAAGGTTAAGAAAGCCGAAGCCT | 2.09 | 3.01 | 1.08 | 1.12 | 1.05 | 2.05 | 0.154 | 2.88 | 0.435 | 2.07 | 1.42 | 1.81 | 1.01 | 1.32 | 2.81 | 1.33 | -0.158 | -0.294
ACGATTAGTTGACTTAGGGCAACCGATACGACGC | -0.586 | 0.153 | 0.298 | 0.246 | -0.134 | 0.199 | -0.0112 | 0.392 | 0.251 | 0.703 | 0.941 | 0.65 | 0.654 | 0.0967 | 0.512 | 1.43 | 0.264 | -0.201
CCTATTGGGCCATCAGGTCATTGATATCAACGTT | 3.63 | 3.39 | 0.758 | 0.0799 | 1.42 | 1.84 | 0.775 | 2 | 0.136 | 2.25 | 2.49 | 2.26 | 1.88 | 0.643 | 1.39 | 3.3 | 2.98 | 1.87
GCTGATAGGTCAACTGATGGTCAGCTAAAGCTCG | 3.71 | 3.35 | -0.33 | -0.713 | 4.6 | 3 | -0.565 | 4.46 | 1.39 | 4.48 | 3.72 | 6.23 | 6.12 | 1.65 | 4.91 | 2.55 | -0.713 | -0.0716
ACTAGCAGGCCAAGATTGGGTCACTCAAACAAAG | 0.594 | 1.6 | -0.903 | -0.363 | 0.0638 | 0.192 | -0.441 | 0.988 | -0.597 | 1.47 | 1.97 | 1.63 | 1.37 | -0.534 | 0.621 | 1.84 | 0.533 | 0.0162
AGAATGAGATTAAGATCAGGGAAACAGAATACAT | -0.828 | -0.427 | 0.0625 | 0.018 | 0.131 | -0.366 | 0.121 | -0.347 | -0.129 | -1.06 | -0.523 | 0.0579 | 0.312 | -0.493 | -0.0987 | -0.0153 | -0.567 | -0.0769
CGTCCACGGTCAAGGTCAGTGAAAGAGACTCGAA | 0.397 | 1.53 | -0.802 | -1.07 | 1.28 | 1.69 | 0.177 | 2.2 | 0.0153 | 4.28 | 3.86 | 3.41 | 5.01 | 0.716 | 2.45 | 3.05 | 1.64 | 0.791
CCTTATGGGTCACTCCAGGTTATAGCATCGGAGT | 5.51 | 5.56 | 1.27 | 1.01 | 1.61 | 4.22 | 0.18 | 2.9 | 0.657 | 3.35 | 2.87 | 3.68 | 3.9 | 0.586 | 3.31 | 4.85 | 0.288 | 0.918
GGAACGAGGGCAAGTTGATCGCAGAGTTTGATGG | 3.49 | 2.88 | 0.162 | -0.887 | -0.254 | 0.576 | -0.0478 | 0.607 | -0.361 | 2.51 | 1.5 | 1.49 | 1.89 | 2.28 | 0.723 | 1.2 | -0.251 | 1.58
CGTCCACGGTCAGAGAGGTCAGTGAATGCCGAGT | 0.449 | 1.17 | -1.02 | -1.36 | 2.07 | 3.13 | 2.89 | 2.83 | 0.503 | 3.95 | 4.32 | 3.6 | 4.74 | 0.914 | 2.75 | 2.54 | 0.458 | 2.11
TGATTGAGGTTATAAGATCAGGGAACGTTGCAAA | 0.431 | 1.59 | 0.391 | 0.349 | 0.564 | 0.896 | -0.0809 | 1.5 | 0.232 | 1.19 | 0.293 | 1.55 | 1.13 | 0.404 | 2.06 | 1.68 | 0.31 | 0.65
CAAACTAGGTCAAGAGGTCAAAGTACGCTTCCCG | 8.34 | 8.65 | 3.41 | 3.08 | 4.62 | 6.26 | 3.22 | 7.37 | 3.18 | 5.45 | 5.69 | 8.23 | 7.27 | 3.15 | 8.07 | 4.23 | 2.61 | 4.76
